# Reference: article PMC5540273 (PLoS ONE, 2017)
# What was measured:
# Conditions in all cases: concentration: 1 μM, replicates: in singlicate; n = 1
# NEK11 = system: NEK11
# NEK1 = system: NEK1
# NEK2 = system: NEK2
# NEK3 = system: NEK3
# NEK4 = system: NEK4
# NEK5 = system: NEK5
# NEK6 = system: NEK6
# NEK7 = system: NEK7
# NEK9 = system: NEK9
# NIK = system: T1, NIK
# T1 construct: gene MAP3K14
# NIM1 = system: T2, NIM1
# T2 construct: gene MGC42105
# NLK = system: NLK
# OSR1 = system: T3, OSR1
# T3 construct: gene OXSR1
# PAK1 = system: PAK1
# PAK2 = system: PAK2
# PAK3 = system: PAK3
# PAK4 = system: PAK4
# PAK6 = system: PAK6
# PAK7 = system: PAK7
# PCTK1 = system: T4, PCTK1
# T4 construct: gene CDK16
# 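Note: KINOMEscan kinase panel screen.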
Structure (SMILES),%Inh (NEK11) [%],%Inh (NEK1) [%],%Inh (NEK2) [%],%Inh (NEK3) [%],%Inh (NEK4) [%],%Inh (NEK5) [%],%Inh (NEK6) [%],%Inh (NEK7) [%],%Inh (NEK9) [%],%Inh (NIK) [%],%Inh (NIM1) [%],%Inh (NLK) [%],%Inh (OSR1) [%],%Inh (PAK1) [%],%Inh (PAK2) [%],%Inh (PAK3) [%],%Inh (PAK4) [%],%Inh (PAK6) [%],%Inh (PAK7) [%],%Inh (PCTK1) [%]
CCS(=O)(=O)c1ccc(OC)c(Nc2nccc(-c3c(-c4cccc(NC(=O)c5c(F)cccc5F)c4)nn4ncccc34)n2)c1 [GSK326180],0,0,4,14,6,15,0,0,10,6,7,48,9,0,0,14,0,11,3,2
c1ccc(Oc2ccc(Nc3ccnc4cc(-c5ccc(CNCCN6CCOCC6)o5)ccc34)cc2)nc1 [GW567145],45,0,0,0,0,0,0,0,13,28,20,12,2,0,0,3,0,0,0,0
COc1cc(Nc2ncc3c(C)nc(-c4cc5ccccc5[nH]4)n3n2)cc(OC)c1OC [GW869516],86,16,70,89,41,99,99.6,99.7,90,0,0,0,0,5,22,69,33,23,28,0
COc1cc2c(cc1OCCN1CCNCC1)ncc1c3ccc(C#N)cc3[nH]c21,7,0,41,29,100,0,15,0,0,65,66,0,20,0,4,0,0,8,0,16
COC(=O)Nc1nc2cc(Oc3ccc(NC(=O)Nc4cc(C(F)(F)F)ccc4F)cn3)ccc2[nH]1.Cl.Cl [GW681170],34,0,0,0,0,0,0,0,35,26,27,30,0,0,0,9,0,0,0,0
CC(C)c1nc(-c2cccc(NS(=O)(=O)c3c(F)cccc3F)c2F)c(-c2ccnc(Nc3ccc(N4CCOCC4)nc3)n2)s1 [GSK2008607],98.6,82,99.1,1,51,26,99.1,92.9,93.6,0,1,97.5,0,27,18,93.3,0,9,20,99.5
Cc1ccc(C)c(NC(=O)NC2CCN(c3ccnc(Nc4ccc(F)cc4)n3)C2)c1 (centres unmarked) [GSK1379720],15,0,0,8,27,4,0,0,0,22,43,4,0,4,2,14,0,0,0,0
Cc1ccc(S(=O)(=O)Nc2ccc(Nc3nccc(Nc4cccc5[nH]ncc45)n3)cc2)cc1 [GSK581271],27,0,4,0,20,5,0,0,11,0,26,56,13,14,12,35,0,18,0,2
C[C@@H]1CC[C@@H](C(=O)Nc2ccccc2)CN1c1cc(-c2ccc3c(N)n[nH]c3c2)nc(N)n1 [GSK2286062],0,1,0,4,0,7,0,0,8,0,23,11,10,20,6,0,0,0,6,0
COc1cccc(-c2ccc3c(NC(=O)C4CC4)n[nH]c3n2)c1 [SB-710903],36,0,0,18,0,6,0,0,0,0,46,49,13,0,0,1,0,0,8,10
